Source: PubChem (several laboratories)
eIF4H FP inh: inhibitors of RNA binding by human eIF4H | Q15056 | eIF4H fluorescence polarization binding assay | inhibition, % at 35 µM | 0.94% of 290,000 active;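 also: calls also rest on retests at 20 µM and on dose response follow-up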
eIF4E-4G inh: eIF4E/eIF4G interaction inhibition in translation initiation; 0.37% of 220,000 active; TR-FRET eIF4E-eIF4GI(517-606) binding, 2 h; P63073+Q04637; inhibition, % at 21.7 µM;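 active = inhibition above about 30%, limit read from the data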
MLLE-PAM2 inh: inhibitors of microRNA-mediated deadenylation, human PABP1 MLLE binding; GST-MLLE / FITC-PAM2 fluorescence polarization; inhibition, % at 20 µM; P11940; 0.36% of 360,000 active; in the data active = inhibition above about 35%, passing the limit was not always enough
14-3-3 Bad inh: disrupts binding of bovine 14-3-3 zeta to phospho-Bad peptide | P63103 | TR-FRET 14-3-3zeta/Dy647-pBad peptide displacement, 1 h | inhibition, % at 21.7 µM | 0.71% of 220,000 active | AID 781;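 active = inhibition above about 70%, limit read from the data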
PABP FP inh: PABP-poly(A) binding inhibition; 1% of 290,000 active; AID 2014; PABP-poly(A) RNA binding, fluorescence polarization; calls only at 35 µM; P11940;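 also: calls also rest on retests at 20 µM and on dose response follow-up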
Each line names hits and unclear results; the compound was inactive in the other large screens; ! = not active in a repeat; [ ] = dose if it differs, or a comment. A selection: hits, their analogues and other compounds. The true share with any hit is near 1.9%. Unless noted, no rule for the calls is given here.

CCOc1[nH]c(/N=C/c2ccco2)c(C#N)c1C#N	eIF4H FP inh 100, PABP FP inh active
C=CCOc1ccccc1CN1CCSCC1	14-3-3 Bad inh 80
O=C(c1ccc(Cl)cc1)c1oc2ccccc2c1CS(=O)c1ccc(Cl)cc1 (centres undefined)	none
COc1ccc(-c2csc(C(O)c3ccc(F)c(OC)c3)n2)cc1 (centres undefined)	none (no result: eIF4H FP inh, eIF4E-4G inh, 14-3-3 Bad inh, PABP FP inh)
CCCC(=O)Nc1cccc(-c2nc3ccccc3c(=O)o2)c1	none
COc1ccc(C2/C(=C(/O)c3ccc(F)cc3)C(=O)C(=O)N2c2ccccn2)cc1OC (centres undefined)	none (no result: eIF4E-4G inh, 14-3-3 Bad inh)
CCC(C)N1CCN(C(=O)c2cccs2)CC1 (centres undefined)	14-3-3 Bad inh 70 (no result: eIF4H FP inh, PABP FP inh)
COc1cc(C2Nc3cccc4cccc(c34)N2)ccc1O	eIF4H FP inh 79.2, PABP FP inh active (no result: eIF4E-4G inh, 14-3-3 Bad inh)
Cc1ccc(OC(=O)COc2ccccc2)c(-n2nc3ccccc3n2)c1	none
COc1ccc(OC)c(-c2cc(C(=O)N/N=C(\C)c3cccnc3)c3ccccc3n2)c1	none (no result: eIF4E-4G inh, 14-3-3 Bad inh)
CCOC(=O)N1CCN(c2nc3ccccc3nc2C(C#N)S(=O)(=O)c2ccc(C)cc2)CC1 (centres undefined)	eIF4H FP inh 122, PABP FP inh active
Cc1cccc(/N=C/c2sc3ccccc3c2O)n1	none
C/C(=N\NC(=O)c1cc(-c2ccco2)nc2ccccc12)c1cccnc1	eIF4H FP inh 82, PABP FP inh active
O=[N+]([O-])c1ccccc1C(=Nc1ccccc1)c1c(O)cc(O)cc1O	none (no result: eIF4H FP inh, eIF4E-4G inh, 14-3-3 Bad inh, PABP FP inh)
Cc1ccc(C(=O)O)cc1N1C(=O)c2cccc3c([N+](=O)[O-])ccc(c23)C1=O	eIF4H FP inh 101, PABP FP inh active (no result: eIF4E-4G inh, 14-3-3 Bad inh)
CC(=O)Oc1cc(C(=O)OCC(=O)NC23CC4CC(CC(C4)C2)C3)cc(OC(C)=O)c1OC(C)=O	none (no result: eIF4H FP inh, eIF4E-4G inh, 14-3-3 Bad inh, PABP FP inh)
Cc1ccc2nc3sc(C(=O)NCc4ccco4)c(N)c3cc2c1	none
CCOc1ccc(C2C(C#N)=C(N)SC(N)=C2C#N)cc1OCC	eIF4H FP inh 122
CC(C(=O)O)n1nc2ccccc2n1 (centres undefined)	14-3-3 Bad inh 71
CCOC(=O)c1ccc(S(=O)(=O)NNC(=O)Cc2csc(C)n2)cc1	none (no result: eIF4H FP inh, eIF4E-4G inh, 14-3-3 Bad inh, PABP FP inh)
CC(C)(C)OC(=O)CN1C(=O)S/C(=C\c2ccc(-c3cccc(C(=O)O)c3)o2)C1=O	eIF4H FP inh 65 (no result: eIF4E-4G inh, MLLE-PAM2 inh, 14-3-3 Bad inh)
CSc1nc2ccc3nc(NC(=O)c4cccs4)sc3c2s1	14-3-3 Bad inh 73[fluorescence artefact?]
COc1ccc(CCCC(=O)N/N=C\c2cccs2)cc1	14-3-3 Bad inh 97
CC(C)c1ccccc1-n1c(SCc2cc(=O)oc3ccc4ccccc4c23)nnc1-c1cccnc1	eIF4H FP inh 58, PABP FP inh active
Cc1nc(N2CCc3ccccc3C2)[nH]c(=O)c1Cc1ccccc1	none
O=C(Nc1ccccc1Br)c1cccc2ccccc12	none (no result: eIF4H FP inh, eIF4E-4G inh, 14-3-3 Bad inh, PABP FP inh)
CC(C)(C)c1ccc(OCC(=O)N/N=C/c2ccc(N3CCOCC3)cc2)cc1	none
CCCN1C(=O)c2cc(C(=O)O)ccc2C1O (centres undefined)	14-3-3 Bad inh 82.5
O=C(CSc1ccc(-c2ccco2)nn1)N1CCCC1	none
Cc1cc(C)cc(NC(=O)CCN2CCCC2)c1	PABP FP inh active
O=C(O)CC(C(=O)O)N1C(=O)/C(=C/c2ccc(-c3nc4ccccc4s3)o2)SC1=S (centres undefined)	eIF4H FP inh 127
O=C(CSc1ncccn1)N/N=C/c1ccc2c(c1)OCO2	none (no result: eIF4E-4G inh, 14-3-3 Bad inh)
Cc1ccc2nc(N/C(=N/S(=O)(=O)c3cccs3)c3ccccc3Cl)sc2c1	none
COc1ccc(C(=O)O)cc1NC(=S)NC(=O)CSc1ccc(Cl)cc1	MLLE-PAM2 inh 40 (no result: eIF4E-4G inh, 14-3-3 Bad inh)
Cc1ccc2nc(/C(C#N)=C\c3ccc(N4CCCCC4)c([N+](=O)[O-])c3)[nH]c2c1	14-3-3 Bad inh 87[fluorescence artefact?]
CC(=O)OCCCCCCCCCCC[N+]1(C)CCCCC1	PABP FP inh active
COC(=O)C(C#N)c1nc2ccccc2nc1N1CCN(Cc2ccc3c(c2)OCO3)CC1 (centres undefined)	none (no result: eIF4E-4G inh, MLLE-PAM2 inh, 14-3-3 Bad inh)
CCN1C(=O)CC(Sc2ccccc2C(=O)O)C1=O (centres undefined)	none
O=C1Nc2ccccc2SC1=Cc1ccccc1	none (no result: eIF4H FP inh, eIF4E-4G inh, 14-3-3 Bad inh, PABP FP inh)
Nc1c(C=C2C=CC(=O)C=C2)c(=O)nc2sc(CC(=O)N3CCCCC3)nn12	none (no result: eIF4H FP inh, eIF4E-4G inh, 14-3-3 Bad inh, PABP FP inh)
O=C1SCCN1N=Cc1ccc([N+](=O)[O-])o1	none (no result: eIF4H FP inh, eIF4E-4G inh, 14-3-3 Bad inh, PABP FP inh)
COc1cccc(C2C(C#N)=C(N)Oc3cc(C)n(Cc4ccco4)c(=O)c32)c1 (centres undefined)	eIF4H FP inh 51, PABP FP inh active
CN(Cc1cccnc1)C(=O)Cc1ccc(NS(=O)(=O)c2cccc(C(F)(F)F)c2)cc1	none (no result: eIF4E-4G inh, 14-3-3 Bad inh)
CC(C)(C)OC(=O)C(Cc1ccc(OC(C)(C)C)cc1)NC(=O)CNC(=O)CNC(=O)OCc1ccccc1 (centres undefined)	eIF4H FP inh active
S=C(Nc1cccc(Cl)c1Cl)N1CCC2(CC1)OCCO2	eIF4E-4G inh 91
O=Cc1ccc(-c2nc3ccccc3s2)o1	none
COc1ccc(S(=O)(=O)NNc2nc(C)cc(C)n2)cc1Br	none (no result: eIF4H FP inh, eIF4E-4G inh, 14-3-3 Bad inh, PABP FP inh)
COC(=O)[C@H](CC(C)C)NC(=O)Nc1ccccc1F	none
CCOc1ccc(-n2c(SCc3cc(=O)oc4cc(C)ccc34)nnc2-c2cccnc2)cc1	none
CN1c2ccsc2C(O)=C(C(=S)Nc2ccccc2)S1(=O)=O	none
CCCCOc1ccc(C2OC34CCCCC3C(C#N)(C#N)C2(C#N)C(=N)O4)cc1 (centres undefined)	eIF4H FP inh inconclusive, PABP FP inh inconclusive
O=C(O)c1cccc(NC(=S)N/N=C/c2ccccc2OCc2cccc(Br)c2)c1	eIF4H FP inh 53
O=C(O)C(CCCCNS(=O)(=O)c1ccc(F)cc1)NS(=O)(=O)c1ccc(F)cc1 (centres undefined)	eIF4H FP inh 95.7!, PABP FP inh active! (no result: eIF4E-4G inh, 14-3-3 Bad inh)
O=C(O)c1cc(-c2ccco2)nc2ccccc12	eIF4H FP inh 82, MLLE-PAM2 inh 53, PABP FP inh active
O=C(Cn1nc(C(=O)O)c2ccccc2c1=O)Nc1ccc2c(c1)C(=O)c1ccccc1C2=O	eIF4H FP inh inconclusive, 14-3-3 Bad inh 80, PABP FP inh inconclusive (no result: MLLE-PAM2 inh)
Cc1ccc([C@H]2N[C@]3(CCCN(Cc4ccc(F)cc4)C3=O)[C@H]3C(=O)N(C)C(=O)[C@@H]23)cc1	none (no result: eIF4H FP inh, eIF4E-4G inh, 14-3-3 Bad inh, PABP FP inh)
O=C(O)c1cccc(NC(=S)N/N=C/c2ccccc2OCc2ccc(Br)cc2)c1	none
COc1ccccc1CNC(=O)COC(=O)c1ccc(Cl)c(N)c1	none
CN(C)CCCN1C(=O)c2cccc3c([N+](=O)[O-])ccc(c23)C1=O	eIF4H FP inh inconclusive, MLLE-PAM2 inh 57
O=C1CSC(=S)N1/N=C/c1cc(Br)ccc1O	none (no result: eIF4E-4G inh, MLLE-PAM2 inh, 14-3-3 Bad inh)
COc1ccc(C(=O)Nc2c(Cl)cc(Cl)cc2C(=O)N2CCOCC2)cc1	none
O=C(Nc1cccc(Cl)c1)c1cc(N=Nc2ccc([N+](=O)[O-])cc2Cl)ccc1O	eIF4E-4G inh 33.3, PABP FP inh active
